We go through nine compounds from PubChem BioAssay.

A number with no mark means an inactive call. For part of these data: Measured potencies and affinities stand elsewhere. Activity calls are given as the source filed them. Unless noted, how the calls were made is not given here.

Assay [1] is described as follows: antimalarial activity against Dd2 strain (AID 2302;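 active means growth inhibition above 50% at the single 2 µM test dose, taken to imply half-maximal potency below 2 µM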;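 further: 0% = DMSO untreated growth and 100% = chloroquine plus artemisinin killed control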). Conditions: P. falciparum Dd2 in RBCs, LDH growth readout, 72 h; at 2 µM; active compounds read high.
Assay [2] can be described thus: human hepatoma cell viability loss – ATP luminescence, cytotoxicity control for P. falciparum antimalarial project, primary screen (AID 2303;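 active means inhibition above 50%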;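 further: 0% = DMSO wells and 100% = digitonin-killed cells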). Particulars: HepG2 viability, 24-48 h, at 10 µM, active compounds read high.
Assay [3] has as its target L-lactate dehydrogenase (Plasmodium falciparum (isolate CDC / Honduras)) (UniProt Q27743). The assay is described as follows: PfLDH activity inhibition – cell lysate, 3D7 strain, counter-screen for P. falciparum growth inhibition project (AID 2304).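 Further: 0% = vehicle and 100% = reference inhibitor.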 Particulars: P. falciparum 3D7 crude extract, LDH APAD/NBT absorbance; at 2 µM; active compounds read high.
Assay [4] can be described thus: inhibition of 3D7 malaria parasite growth – strain 3D7 (AID 2306).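 Further: 0% = DMSO wells and 100% = chloroquine plus artemisinin control wells.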 Particulars: P. falciparum 3D7 erythrocytic growth, LDH absorbance, 72 h; at 2 µM; active compounds read high.
For assay [5], the target named is Calcium-dependent protein kinase 1 (Plasmodium falciparum (isolate 3D7)) (UniProt P62344). The experiment in a line: PfCDPK1 kinase inhibitors, biochemical, TCAMS library (AID 1159585; cut-off not given, nearly all actives have IC50 up to about 0.98 µM;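 further: inhibitors leave more ATP so luminescence rises with inhibition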). Conditions: recombinant PfCDPK1, Kinase-Glo ATP depletion luminescence.
Assay [6] has as its target Plasmodium falciparum protein kinase 6 (PK6, PF3D7_1337100) (UniProt Q8IDW1). The assay is described as follows: PfPK6 kinase inhibitors, biochemical, TCAMS library (AID 1159586). Particulars: recombinant PfPK6, Kinase-Glo ATP depletion luminescence.
Assay [7] concerns the target Protein kinase 7 (PK7), Plasmodium falciparum 3D7 (PF3D7_0213400) (UniProt Q7YTF7). The experiment in a line: inhibition of Plasmodium PK7 catalytic activity – biochemical, TCAMS antimalarial set, Kinase-Glo luminescence (AID 1159587). Conditions: recombinant PfPK7, Kinase-Glo ATP depletion luminescence.
Assay [8] deals with Calcium-dependent protein kinase 4 (Plasmodium falciparum (isolate 3D7)) (UniProt Q8IBS5). The assay is described as follows: PfCDPK4 kinase inhibitors, biochemical, TCAMS library (AID 1159588; cut-off not given, nearly all actives have IC50 up to about 0.91 µM). Particulars: recombinant PfCDPK4, Kinase-Glo ATP depletion luminescence.
Calcium-dependent protein kinase 4 (Plasmodium falciparum (isolate 3D7)), sequence (Q8IBS5 whole entry, looked up): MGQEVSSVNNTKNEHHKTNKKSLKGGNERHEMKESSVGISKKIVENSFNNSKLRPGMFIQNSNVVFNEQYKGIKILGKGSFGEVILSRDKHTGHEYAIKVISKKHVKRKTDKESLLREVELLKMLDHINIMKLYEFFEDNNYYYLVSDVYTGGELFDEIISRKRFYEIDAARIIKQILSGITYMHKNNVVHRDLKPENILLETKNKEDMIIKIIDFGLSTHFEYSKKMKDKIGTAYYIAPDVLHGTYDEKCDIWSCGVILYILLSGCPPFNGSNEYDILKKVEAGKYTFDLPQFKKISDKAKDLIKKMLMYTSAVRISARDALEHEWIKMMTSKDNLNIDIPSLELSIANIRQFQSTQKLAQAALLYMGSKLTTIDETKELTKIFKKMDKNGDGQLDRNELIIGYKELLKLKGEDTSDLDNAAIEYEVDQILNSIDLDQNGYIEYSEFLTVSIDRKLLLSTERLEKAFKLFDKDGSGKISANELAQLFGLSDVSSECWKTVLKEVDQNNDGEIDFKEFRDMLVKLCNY

Calcium-dependent protein kinase 1 (Plasmodium falciparum (isolate 3D7)), sequence (P62344 whole entry, looked up): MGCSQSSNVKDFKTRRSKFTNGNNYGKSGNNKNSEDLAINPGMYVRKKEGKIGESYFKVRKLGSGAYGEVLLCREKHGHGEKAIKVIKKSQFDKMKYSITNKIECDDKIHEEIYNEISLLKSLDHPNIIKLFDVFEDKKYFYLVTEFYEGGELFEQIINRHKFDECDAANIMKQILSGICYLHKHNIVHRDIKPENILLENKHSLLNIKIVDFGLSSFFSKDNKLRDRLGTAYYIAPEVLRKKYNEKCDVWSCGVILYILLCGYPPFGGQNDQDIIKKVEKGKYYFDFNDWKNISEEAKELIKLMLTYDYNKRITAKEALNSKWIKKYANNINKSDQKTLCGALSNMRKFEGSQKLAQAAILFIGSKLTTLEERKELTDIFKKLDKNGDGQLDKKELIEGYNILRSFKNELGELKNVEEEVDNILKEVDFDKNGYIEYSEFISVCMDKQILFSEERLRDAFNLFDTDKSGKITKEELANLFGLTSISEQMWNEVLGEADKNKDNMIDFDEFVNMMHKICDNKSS
Protein kinase 7 (PK7), Plasmodium falciparum 3D7 (PF3D7_0213400), sequence (Q7YTF7 1-343): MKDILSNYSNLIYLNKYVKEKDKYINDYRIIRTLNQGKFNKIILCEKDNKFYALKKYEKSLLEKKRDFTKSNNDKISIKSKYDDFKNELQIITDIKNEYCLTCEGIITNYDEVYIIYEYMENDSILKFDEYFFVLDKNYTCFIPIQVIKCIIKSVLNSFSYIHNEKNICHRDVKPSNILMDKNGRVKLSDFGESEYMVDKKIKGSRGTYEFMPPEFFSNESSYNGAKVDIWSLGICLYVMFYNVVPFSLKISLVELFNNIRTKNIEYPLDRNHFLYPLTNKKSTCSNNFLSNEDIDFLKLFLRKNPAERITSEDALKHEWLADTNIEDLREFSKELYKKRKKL
L-lactate dehydrogenase (Plasmodium falciparum (isolate CDC / Honduras)), sequence (Q27743 whole entry, looked up): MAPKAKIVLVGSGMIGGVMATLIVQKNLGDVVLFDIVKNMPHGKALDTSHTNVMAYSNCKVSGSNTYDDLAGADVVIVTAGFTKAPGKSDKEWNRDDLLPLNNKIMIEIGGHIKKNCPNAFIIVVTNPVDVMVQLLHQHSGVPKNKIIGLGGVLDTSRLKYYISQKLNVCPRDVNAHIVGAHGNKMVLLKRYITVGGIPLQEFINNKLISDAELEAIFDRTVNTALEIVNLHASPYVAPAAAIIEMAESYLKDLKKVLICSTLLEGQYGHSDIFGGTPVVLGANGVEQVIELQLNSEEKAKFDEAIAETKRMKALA
Plasmodium falciparum protein kinase 6 (PK6, PF3D7_1337100), sequence (Q8IDW1 1-305): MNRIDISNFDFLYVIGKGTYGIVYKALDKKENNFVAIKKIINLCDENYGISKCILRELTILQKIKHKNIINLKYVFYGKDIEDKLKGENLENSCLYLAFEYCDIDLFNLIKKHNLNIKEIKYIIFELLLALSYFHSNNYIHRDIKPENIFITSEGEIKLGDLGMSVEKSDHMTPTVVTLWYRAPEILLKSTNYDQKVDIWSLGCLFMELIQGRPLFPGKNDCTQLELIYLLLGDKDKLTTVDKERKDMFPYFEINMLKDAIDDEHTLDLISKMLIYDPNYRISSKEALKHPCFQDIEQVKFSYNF

As to `CN(C)c1cccc(NC(=O)NC2N=C(c3ccccc3)c3ccccc3N(CC(=O)N(C)c3ccccc3)C2=O)c1` (configuration not stated), the growth inhibition in assay [1] is 80% (active); in assay [4], 99% (active). Besides, the inhibition is 1% in assay [2] and 4% in assay [3]. Further, the result in assay [5], in assay [6], in assay [7] and in assay [8] was inactive.

In the case of `CC(=O)Nc1ccc(CN2CCC(N(C)c3cc(NC(=O)c4cccc(F)c4)ccn3)CC2)cc1`, the growth inhibition was -1% in assay [1] and 85% (active) in assay [4]. For the same compound, the figures for the inhibition in assay [2] and in assay [3] were 4% and 2%, respectively. Besides, the result in assay [5], in assay [6], in assay [7] and in assay [8] was inactive.

Regarding `CC[C@H]1CN2CC[C@@H]1C[C@H]2[C@H](O)c1ccnc2ccc(OC)cc12`, the growth inhibition is 61% (active) in assay [1] and 100% (active) in assay [4]. In addition, the inhibition in assay [2] is -8%; in assay [3] it was -4%. The result in assay [5], in assay [6], in assay [7] and in assay [8] was inactive.

In the case of `CCCc1c(C(=O)NC2CCC(CN3CCC(c4c[nH]c5ccccc45)CC3)CC2)cnn1-c1ccc(Cl)cc1` (configuration not stated), the growth inhibition in assay [1] is 37%; in assay [4], 90% (active). In addition, the values for the inhibition in assay [2] and in assay [3] were 53% (active) and 1%, respectively. For the same compound, the outcome in assay [5], in assay [6], in assay [7] and in assay [8] was inactive.

With `CCCCn1c(C)c(C(=O)OCC)c2cc(OC(C)=O)c(Br)cc21`, the results for the growth inhibition in assay [1] and in assay [4] were 79% (active) and 98% (active), respectively. Also, the inhibition was -8% in assay [2] and -1% in assay [3]. The outcome in assay [5], in assay [6], in assay [7] and in assay [8] was inactive.

As for `O=C(/C=C/c1ccc(Cl)c(Cl)c1)NC1CCC(CN2CCC(c3c[nH]c4cc(O)ccc34)CC2)CC1` (configuration not stated), the figures for the growth inhibition in assay [1] and in assay [4] were 98% (active) and 100% (active), respectively. Besides, the values for the inhibition in assay [2] and in assay [3] were 18% and -10%, respectively. Moreover, the outcome in assay [5], in assay [6], in assay [7] and in assay [8] was inactive.

With `CC(Cc1ccc(NC(=O)CCCc2ccccc2)cc1)NCCc1cccc(Cl)c1` (configuration not stated), the growth inhibition is 3% in assay [1] and 94% (active) in assay [4]. Further, the inhibition in assay [2] was 12%; in assay [3], -5%. The outcome in assay [5], in assay [6], in assay [7] and in assay [8] was inactive.

Take `COc1ccc(OC)c(C=CC(=O)NC2CCC(CN3CCC(c4c[nH]c5ccccc45)CC3)CC2)c1` (configuration not stated): the growth inhibition in assay [1] was 62% (active); in assay [4], 98% (active). Besides, the inhibition is 43% in assay [2] and -4% in assay [3]. Also, the outcome in assay [5], in assay [6], in assay [7] and in assay [8] was inactive.

With `CC(C)(C)c1ccc(Cn2nc(C(=O)N3CCN(C(=O)C4CCCO4)CC3)c3ccccc32)cc1` (configuration not stated), the figures for the growth inhibition in assay [1] and in assay [4] were 83% (active) and 90% (active), respectively. In addition, the inhibition was -2% in assay [2] and -3% in assay [3]. The result in assay [5], in assay [6], in assay [7] and in assay [8] was inactive.
